ASM inhibitor: Inhibitors of Secretory Acid Sphingomyelinase (S-ASM): qHTS. placental ASM, HMU-PC fluorogenic substrate, 60 min. Potency, µM (doses to about 57.5 µM), usual class: inhibitors. actives 0.006% (n = 340,000). AID 504937, 2011; active = well fitted inhibition curve with a large enough effect; inconclusive = small, poorly fitted or top-dose-only effect; inactive = no such curve, though single readings can be large or run the other way
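Fluorescence read-out (Ex 386 nm, Em 447 nm) after stopping the reaction at pH 10. Enzyme: ASM from human placenta; substrate HMU-PC0, 9 uM final; 60 min, 37 °C. Compound preincubation 10 min, ambient temperature.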
gsp antagonist: qHTS for Antagonists of gsp, the Etiologic Mutation Responsible for Fibrous Dysplasia/McCune-Albright Syndrome: qHTS; gsp-mutant cells, cAMP HTRF, 30 min; Potency, µM (titrated, usually from 76.9 µM), most hits filed as inhibitors; actives 0.4% (n = 340,000); AID 624288, 2012; calls by dose curve; cell line not stated here;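 also: intracellular cAMP measured with PDE inhibitor Ro 20-1724 present during compound exposure; nearly all actives have a fitted effect of over 65% in size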
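G418-selected cells were plated in DMEM/10% FBS for 16-24 h at 37C, then treated with compounds plus the PDE inhibitor […] (300 uM solution added) for 30 min at 37C. Intracellular cAMP was measured by HTRF after 30 min lysis at room temperature.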
gsp agonist: qHTS for Agonist of gsp, the Etiologic Mutation Responsible for Fibrous Dysplasia/McCune-Albright Syndrome: qHTS; actives 0.13% (n = 340,000); gsp mutant cells, cAMP HTRF, 30 min; AID 624287, 2012; Potency, µM (titrated, usually from 76.9 µM), usual class: activators; active = well fitted activation curve with a large enough effect; inconclusive = small, poorly fitted or top-dose-only effect, or another doubt; inactive = no such curve, though single readings can be large or run the other way; cell line not stated here;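 also: phosphodiesterase inhibitor Ro 20-1724 added with compounds to block cAMP breakdown; nearly all actives have a fitted effect of over 60% in size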
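Cells stably selected in G418 were plated at 2000/well, grown 16-24 hr, then given compounds in DMSO with the PDE inhibitor […] (300 uM solution added) for 30 min at 37C; cAMP was read by HTRF.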
TSHR antag: Antagonists of the Thyroid Stimulating Hormone Receptor: HTS campaign. Thyrotropin receptor (Homo sapiens), P16473. TSHR-expressing cells, TSH-stimulated cAMP HTRF, 2 h; stronger effect = lower value. activity change, negative = inhibition, % at 11.5 µM. actives 0.2% (n = 330,000);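 active = activity change below a set negative limit, meaning inhibition stronger than a set level, cut at about -70% in these data; inconclusive = activity change between two set negative limits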
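Antagonism was scored as loss of TSH-driven cAMP in TSHR cells, stimulated with 4nM TSH (EC80) for 2 hours at 37 deg C and detected by homogeneous HTRF competition immunoassay.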
Each line names hits and unclear results; the compound was inactive in the other large screens. Most compounds without a hit are left out; they make up all but 0.63% or so of the library.

CCOC(=O)c1cc(-c2cccnc2)nn1-c1ccccc1	none
Cn1c(=O)c2c(nc(N3CCCC3)n2C)n(C)c1=O	gsp agonist 20µM
COc1ccc2c(c1)cc(C(=O)N[C@@H](CCSC)C(=O)N1CCC(C(=O)O)CC1)n2C	gsp agonist inconclusive
Brc1ccc2c(c1)OCCOCCOc1cc(Br)ccc1OCCOCCOCCO2	gsp antagonist 50µM
CCOC(=O)CN1C(=O)N[C@@H](c2cccc(C(F)(F)F)c2)C(C(=O)OC)=C1C	none (no result: TSHR antag)
CC(CCc1ccccc1)NC(=O)CCC1CCCC1 (stereo unspecified)	none (no result: TSHR antag)
CCCc1nc(SCC(=O)N2CCC(Cc3ccccc3)CC2)c2c(=O)n(C)c(=O)n(C)c2n1	ASM inhibitor inconclusive, gsp antagonist 25µM, gsp agonist inconclusive
CCOc1ccc(/C=C2\SC(=O)N(CCNC(=O)C3COc4ccccc4O3)C2=O)cc1OC (stereo unspecified)	gsp antagonist 28µM
COc1ccccc1N1CCN(C(=O)CCC(=O)N2CCN(c3ccc(F)cc3)CC2)CC1	TSHR antag -124
COc1ccc(CCNc2ncnc3sc(C)cc23)cc1OC	gsp antagonist 35µM, TSHR antag inconclusive
CC1=CSC2=NS(=O)(=O)CCN12	none
O=C(NCc1nnc2c(C(F)(F)F)cc(Cl)cn12)c1cccnc1	gsp agonist inconclusive
CCCNc1cc(=S)nc(N)[nH]1	none
O=C(NCc1nnc2c(C(F)(F)F)cc(Cl)cn12)c1ccc(Br)o1	gsp agonist 12.6µM
Cc1cnc(C(=O)Nc2ccc(OC(F)(F)F)cc2)cn1	none
CCOC(=O)C1CCCN(S(=O)(=O)c2c(C)c(C)cc(C)c2C)C1 (stereo unspecified)	gsp antagonist 7.1µM
CN(c1ccccc1)S(=O)(=O)c1ccc(NC(=O)c2ccccc2)cc1	none
O=C(Nc1ccccc1N1CCN(C(=O)c2ccccc2)CC1)c1ccc(Cl)cc1	gsp antagonist inconclusive
CC(=O)N1CCc2cc(Br)cc(S(=O)(=O)N3CCC(C(=O)O)CC3)c21	TSHR antag -105.6
Clc1ccc(-c2nc3cc(CN4CCCCC4)ccc3o2)cc1	none
NC(=S)n1[nH]c(-c2ccc([N+](=O)[O-])cc2)c(N=Nc2cccc(Cl)c2)c1=O	gsp antagonist 25µM, TSHR antag inconclusive
CN(c1ccccc1)S(=O)(=O)c1ccc(NC(=O)c2nc(S(C)(=O)=O)ncc2Cl)cc1	TSHR antag -95
Cc1c(OCC(=O)NCc2ccccn2)ccc2c(-c3ccccc3)cc(=O)oc12	none (no result: gsp agonist)
Cc1ccccc1OCCCSc1nc2ccccc2[nH]1	none
Nc1c(C(=O)N2CCOCC2)sc2nc(N3CCOCC3)c3c(c12)CCCC3	gsp agonist 11µM
COC(=O)CCc1c(C)c(C(=O)c2ccc(F)cc2)c2ccccn12	none
CCCCOC(=O)CSC1=C(C#N)C(c2ccccc2OCC)C(C#N)C(=O)N1 (stereo unspecified)	gsp antagonist 32µM
Cc1ccc(NC(=O)CCCc2nc3ccccc3c(=O)[nH]2)c(Cl)c1	none
Cn1c(SCC(=O)NC2CCCCC2)nnc1-c1ccncc1	gsp agonist inconclusive
O=C(O)c1ccc(N2C(=O)c3cccc4c(C(=O)O)ccc(c34)C2=O)cc1	gsp agonist 20µM
CN(C)c1ccc(N=Cc2ccco2)cc1	gsp antagonist inconclusive, TSHR antag -74
O=C(O)CCC(=O)NNc1ccccc1[N+](=O)[O-]	gsp agonist inconclusive
COc1ccc(-c2cc3c(=O)n(CC(=O)Nc4ccc(Cl)cc4)nc(C)n3n2)cc1	none
CCN(CCCNC(=O)Cn1ncc2c([nH]c3ccc(C)cc32)c1=O)c1cccc(C)c1	TSHR antag -133
CC(C)NC(=O)CN1C(=O)CSc2ccc(S(=O)(=O)N3CCCC3)cc21	none
